Source: PubChem BioAssay (NCATS)
For part of these data: Measured potencies and affinities stand elsewhere. Activity calls are given as the source filed them. How the calls were made is not given here.

Key:
[1] = Ebola virus entry assay, green fluorescence channel
[2] = Ebola virus entry assay, green channel fluorescence
[3] = Ebola virus entry assay, reporter ratio channel; AC50: Channel type: primary unless noted; outcome: Channel type: primary unless noted

Measured: efficacy
Wherever efficacy is given: 0% is about no effect.

OCc1cccnc1
inactive: [1] -9.44% | [2] | [3]

Cc1cc2cc3c(C)cc(=O)oc3c(C)c2o1
inactive: [1] -24.3% | [2] | [3]

Cc1c(C(=O)NCCO)[n+](=O)c2ccccc2n1[O-]
inactive: [1] -17% | [2] | [3]

CCNC(=O)/C=C/c1cccc(Br)c1
inactive: [1] -12% | [2] | [3]

Oc1ccccc1C=NCc1ccccc1
inactive: [1] -16.4% | [2] | [3]

CC12CCC(CC1)C(C)(C)O2
inactive: [1] 14.6% | [2] | [3]

CCc1oc2ccccc2c1C(=O)c1cc(I)c(O)c(I)c1
inactive: [1] -12% | [2] | [3]

NC(=O)NC1N=C([O][Al])NC1=O (stereo not drawn)
inactive: [1] 12.9% | [2] | [3]

N#CSCC(=O)O
inactive: [1] -33.9% | [2] | [3]

CN1CCN(N)CC1
inactive: [1] 16.4% | [2] | [3]

NS(=O)(=O)c1ccc(C(=O)O)cc1
inactive: [1] 11% | [2] | [3]

CCCCCN(CCCOC)C(=O)C(CCC(=O)O)NC(=O)c1ccc(Cl)c(Cl)c1 (stereo not drawn)
inactive: [1] -27.8% | [2] | [3]

CCCCOC(=O)c1ccc(N)cc1
inactive: [1] 12.8% | [2] | [3]

Cc1ccc(S(=O)(=O)NC(=O)NC2CCCCC2)cc1
inactive: [1] -18.8% | [2] | [3]

O=C(O)Cc1sc(-c2ccccc2)nc1-c1ccc(Cl)cc1
inactive: [1] -17.4% | [2] | [3]

C/C(=N\O)[C@@H](C)NCC(C)(C)CN[C@H](C)/C(C)=N/O
inactive: [1] -29.3% | [2] | [3]
